ST2 inh: IL1RL1 inhibition; actives 2.3% (n = 78,000); AlphaLISA ST2-Fc/biotin-IL-33 interaction, 1 h; AID 1259354; inhibition, % for hits at 17 µM; in the data active = inhibition above about 30%
Target sequence (Q01638 whole entry, looked up): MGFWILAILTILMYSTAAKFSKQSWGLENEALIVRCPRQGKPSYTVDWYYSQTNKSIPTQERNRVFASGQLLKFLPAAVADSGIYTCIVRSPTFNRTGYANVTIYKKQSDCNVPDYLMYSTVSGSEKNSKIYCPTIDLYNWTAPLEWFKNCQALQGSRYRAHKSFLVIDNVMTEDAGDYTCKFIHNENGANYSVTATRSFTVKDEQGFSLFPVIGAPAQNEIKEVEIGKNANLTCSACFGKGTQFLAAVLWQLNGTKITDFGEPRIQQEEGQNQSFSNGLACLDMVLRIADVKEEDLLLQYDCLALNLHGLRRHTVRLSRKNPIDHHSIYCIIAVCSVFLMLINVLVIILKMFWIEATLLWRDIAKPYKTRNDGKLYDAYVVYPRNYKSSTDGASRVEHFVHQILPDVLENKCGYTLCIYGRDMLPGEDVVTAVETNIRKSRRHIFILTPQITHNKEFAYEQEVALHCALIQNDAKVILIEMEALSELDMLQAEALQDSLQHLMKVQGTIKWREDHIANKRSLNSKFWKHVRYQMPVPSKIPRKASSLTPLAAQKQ
* marks the source's active call; other numbers are inactive results; i = inactive; ! = not confirmed by another sample. Shown is part of a subset that was picked to be rich in hits.

SMILES	ST2 inh
N#C/C(=C\c1cccc([N+](=O)[O-])c1)c1nc(-c2ccc3c(c2)OCO3)cs1	i
COC(=O)[C@@H]1CCCN1Cc1cnc2c(-c3ccccc3)cnn2c1	i
Cc1cccc(-c2nsc(SCC(=O)Nc3ccc4c(c3)OCO4)n2)c1	i
COc1ccc(N(C(F)F)S(=O)(=O)c2ccc(C)cc2)cc1	i
CCN(CC)CCNC(=O)C1(O)c2cc(Br)ccc2NC(=O)N1c1ccccc1 (stereo not drawn)	31%*!
Cc1nn(C)cc1-c1ccnc(NCCCN2CCCC2)n1	i
O=C(NCCCN1CCc2ccccc2C1)c1ccc2c(c1)ncn2C1CCCC1	i
Cn1c(SCC(=O)NC2CC2)nnc1-c1ccc(NC(=O)c2ccccc2Cl)cc1	i
CCCCn1ncc(C)c1NC(=O)c1ccsc1	31%*
CN(C)c1nc2c(c(=O)[nH]1)CCN(C(=O)CCC(F)(F)F)C2	i
CC(=O)N1c2ccccc2N=C(c2ccccc2)CC1c1ccccc1 (stereo not drawn)	i
O=C(Cn1nnc(-c2ccccc2Cl)n1)NCc1ccccc1	i
Cc1cc([N+](=O)[O-])nn1CCCC(=O)NCc1ccc(F)cc1	i
CC(=O)N1CCc2c(nc(C)nc2N2CCC(O)(Cn3ccnc3)CC2)C1	i
COc1ccc(C(=O)N2CCCCCC2)cc1OC	i
NS(=O)(=O)c1ccc(Nc2nc(-c3ccccn3)cs2)cc1	i
CCOc1ccc2c3c(c(=O)oc2c1)CCC3	i
Cc1cc(C)c2c(=O)cc(C3C(=O)c4ccccc4C3=O)[nH]c2c1	i
O=C(c1ccc(C2CCCO2)s1)N1C[C@@H]2[C@H](C1)[C@H]1CC[C@@H]2O1 (stereo partly drawn)	i
C=CCOc1nc2c(c(=O)n(Cc3ccc(Br)cc3)c(=O)n2C)n1C	39%*
O=C(NCc1ccccc1-n1ccnc1)c1cn(CC2CCCNC2)nn1 (stereo not drawn)	i
CN1C[C@@H](NC(=O)c2ccccc2)C[C@H]1c1nc(-c2ccc(F)cc2)no1	i
O=[N+]([O-])c1ccc(C(=Nc2ccccc2)NO)cc1	i
COc1ccccc1Cc1noc(-c2ccc([N+](=O)[O-])cc2)n1	47%*
C=CCN(Cc1ccccc1OC)C(=O)C/C=C/C	i
SMILES	ST2 inh
CC(C)(C)C1=CC(=O)c2c(ccc(C(C)(C)C)c2O)C1=O	65%*
CC1(C)C(C=C(Cl)Cl)C1C(=O)Nc1sc2c(c1C#N)CCC2 (stereo not drawn)	i
O=C(NCc1cccnc1-n1ccnc1)c1cnc(-c2cccnc2)nc1	i
CCCNC(=O)C1CC(=O)N(c2ccc(Br)cc2)C1 (stereo not drawn)	i
COc1cc(C(=O)Nc2cccc(O)c2)c2ccccc2n1	i
COc1ccc(Oc2ccc(N)cc2)cc1	39%*
CC(O)c1nc2ccccc2n1Cc1ccccc1 (stereo not drawn)	36%*
CCOC(=O)c1c(NC(=O)c2ccc(Br)s2)sc2c1CCN(C)C2	i
Cc1ncc(-c2cc3cc([N+](=O)[O-])ccc3oc2=O)s1	i
O=C(Nc1ccc(O)cc1)C1CC=CCC1 (stereo not drawn)	34%*
Nc1c(C(=O)NCCO)nnn1Cc1ccccc1	i
Cn1c2c(c(=O)[nH]c1=O)C(c1ccc([N+](=O)[O-])o1)C1=C(N2)c2ccccc2C1=O (stereo not drawn)	i
CCn1cc(SCC(=O)Nc2nc3ccccc3s2)c2ccccc21	i
NC(=O)CC[C@H](N)C(=O)O	i
CSC1=N/C(=C\c2ccccc2OCc2ccccc2)C(=O)S1	64%*
CC(=O)c1ccc(NC(=O)c2cc(-c3ccco3)on2)cc1	i
Cc1cc(-n2ccnc2C)n2c(nc3ccccc32)c1C#N	i
CC(C)n1cc(CNC2CC(=O)N(C3Cc4ccccc4C3)C2)cn1 (stereo not drawn)	i
CC(C(=O)O)n1c(Cc2ccccc2)n[nH]c1=O (stereo not drawn)	i
O=C(CN1CCN(Cc2ccccc2Cl)S1(=O)=O)Nc1ccc(Br)cc1	i
CCSc1sc(SC#N)cc1SC#N	47%*
CC1=Nc2c([nH]c3ccccc23)-c2cc(C)ccc2N1	32%*
CC(C)C(O)(C#CC(O)(C(C)C)C(C)C)C(C)C	i
NC(=O)c1ccccc1NC(=O)c1cccc(C(=O)Nc2ccccc2C(N)=O)c1	30%*
COc1ccc(NC(=O)N2C[C@@H]3C[C@H](C2)c2ccc(NS(=O)(=O)c4cccc(F)c4)c(=O)n2C3)cc1	i
SMILES	ST2 inh
COCc1cc(C)nc(SCc2ccccc2Cl)c1C#N	i
Cc1ccc2c(c1[N+](=O)[O-])C(=O)c1ccccc1C2=O	i
COc1cccc(C(=O)ON=C2C=CC(=O)C=C2)c1	i
O=[N+]([O-])c1cc2c(cc1CN1CCCCCC1)OCO2	i
CCOc1ccc(CN2CCN(Cc3ccc4c(c3)OCO4)CC2)cc1	i
O=C1Nc2ccc(-c3ccccc3)cc2C(=O)N2CCN(C(=O)c3cccc(F)c3)C[C@H]12	i
COc1cc(C(=O)Nc2ccc3c(c2)nc(C)n3Cc2ccccc2)cc(OC)c1OC	i
CN(C)CCN(C)Cc1ccc([N+](=O)[O-])cc1	i
C=CCNC(=O)c1cc(-c2ccc(OC)c(OC)c2)on1	i
CC(C)c1[nH]nc2c1C1(CCN(Cc3ccccc3)CC1)C(C#N)=C(N)O2	31%*
COc1ccc(Cl)cc1NC(=O)Cc1ccc(F)cc1	i
COc1ccccc1/C=C/C1=NC(=C\c2ccccc2)/C(=O)O1	38%*
COc1cc(NC(=O)c2cc3nc(-c4ccco4)cc(C(F)(F)Cl)n3n2)cc([N+](=O)[O-])c1	i
CC(C)c1cc(C(=O)Nc2cc(Cl)ccc2Cl)no1	i
Cc1cc2ncn(C(=O)c3cccs3)c2cc1C	i
O=C(c1ccc([N+](=O)[O-])cc1)N1CCN(c2ccccc2F)CC1	i
c1ccc(-c2nnc(SCC3CCOCO3)n2-c2ccccc2)cc1 (stereo not drawn)	31%*
Cc1ccc(NC(=O)C2(C)CC2(Cl)Cl)nc1 (stereo not drawn)	i
CCc1ccc(-c2nccn2CCSc2nncn2C)o1	i
O=C(COC(=O)c1cccc(Br)c1)c1ccc(Br)cc1	i
COC(=O)c1c[nH]n2c(=O)c(Cc3ccccc3C)c(C)nc12	53%*
O=C(Nc1ccc(Br)cc1)c1ccc(Cl)c(S(=O)(=O)N2CCCCCC2)c1	i
COc1ccc(C2CC(c3c(-c4ccccc4)c4cc(Br)ccc4[nH]c3=O)=NO2)cc1 (stereo not drawn)	i
Fc1ccc(C2=CSC3=NCCN23)cc1	i
O=C(CN1C(=O)/C(=C/c2ccccc2F)Sc2ccccc21)NCc1ccccc1Cl	i
COc1ccc(NC(=O)c2noc3c2CCc2ccccc2-3)cc1	i
CCc1ccc(C2CC(c3c(F)cccc3Cl)n3nc(N)nc3N2)cc1 (stereo not drawn)	i
O=S(=O)(c1ccc(Cl)cc1)c1ccc(C(F)(F)F)cn1	i
